# Laboratory results published in PubChem BioAssay (NCI).
# Values joined by “and” are separate entries in the source; they are usually repeats but may differ in a detail not shown here. Equal entries are not always repeated. The panel holds about 79,000 compounds, 15% with a hit somewhere; the sample as a whole holds those more often. A structure can be active in one record and inactive in another. Active and inactive are the calls of the source. Rule as the data show it: active = growth inhibition above about 70%; inactive = the rest.
# Key:
# [1] = NCI Yeast Anticancer Drug Screen. Data for the wt1 strain (AID 149);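 also: 0% = growth of vehicle-treated wt1 cultures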; details: S. cerevisiae wt1 strain (SPY 50644) growth inhibition, stronger effect = higher value
# How it was run: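 Readout: yeast growth inhibition, normalised to vehicle controls, in the wt1 strain exposed to test compounds.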
# [2] = NCI Yeast Anticancer Drug Screen. Data for the rad50EPP+ strain (AID 151);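 also: 0% = growth of vehicle-treated control cultures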; details: S. cerevisiae rad50 mutant strain, stronger effect = higher value
# How it was run: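 In this screen, rad50EPP+ yeast were exposed to compounds. Growth inhibition was scored against vehicle-treated controls.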
# [3] = NCI Yeast Anticancer Drug Screen. Data for the mec2-1 strain (AID 157); details: S. cerevisiae mec2-1 strain, stronger effect = higher value
# How it was run: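 Vehicle-treated cultures served as reference for growth inhibition of compound-exposed mec2-1 yeast.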
# [4] = NCI Yeast Anticancer Drug Screen. Data for the rad14 strain (AID 159);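 also: 0% = growth of vehicle-treated control cultures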; details: S. cerevisiae rad14 strain growth inhibition, stronger effect = higher value
# How it was run: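 Compound-treated yeast with a defined DNA-repair lesion; growth inhibition normalised to vehicle-treated cultures.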
# [5] = NCI Yeast Anticancer Drug Screen. Data for the CLN2oe strain (AID 163);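 also: 0% = growth of vehicle-only control cultures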; details: S. cerevisiae CLN2oe strain, stronger effect = higher value
# How it was run: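 Inhibition relative to vehicle-treated yeast is reported. Cells: strain with genetic alteration in cell-cycle control, grown with compound.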
# [6] = NCI Yeast Anticancer Drug Screen. Data for the bub3 strain (AID 167); details: S. cerevisiae bub3 mutant strain, stronger effect = higher value
# How it was run: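 Growth of a checkpoint-deficient yeast mutant is measured after compound exposure. Values represent inhibition relative to vehicle.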
# [7] = NCI Yeast Anticancer Drug Screen. Data for the wt2 strain (AID 169);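 also: 0% = growth of vehicle-treated yeast cultures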; details: S. cerevisiae wt2 strain growth inhibition, stronger effect = higher value
# How it was run: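 Inhibition of yeast growth was determined after compound treatment, normalised to controls receiving only vehicle.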
# [8] = NCI Yeast Anticancer Drug Screen. Data for the mlh1 strain (AID 171);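 also: 0% = growth of vehicle-treated control cultures of the same strain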; details: S. cerevisiae mlh1 strain growth inhibition, stronger effect = higher value
# How it was run: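 Vehicle-normalised growth inhibition of a repair- or checkpoint-altered yeast strain following compound treatment.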
# [9] = NCI Yeast Anticancer Drug Screen. Data for the sgs1 strain (AID 173);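 also: 0% = growth of vehicle-only control cultures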; details: S. cerevisiae sgs1 mutant, stronger effect = higher value
# How it was run: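 Screen format: yeast with repair or checkpoint alterations, compound exposure, growth read relative to vehicle.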
# [10] = NCI Yeast Anticancer Drug Screen. Data for the mlh1 rad18 strain (AID 175); details: S. cerevisiae mlh1 rad18 strain growth inhibition, stronger effect = higher value
# How it was run: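 Vehicle-treated cultures served as the reference for growth inhibition in a yeast strain carrying DNA damage repair alterations exposed to each compound.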
# [11] = NCI Yeast Anticancer Drug Screen. Data for the rad18 strain (AID 177); details: S. cerevisiae rad18 mutant growth inhibition, stronger effect = higher value
# How it was run: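 Test articles were incubated with altered yeast defective in DNA damage repair. Results are given as inhibition of growth versus vehicle.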
# [12] = NCI Yeast Anticancer Drug Screen. Data for the rad50 strain (AID 155);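 also: 0% = growth of vehicle-only cultures of the same strain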; details: S. cerevisiae rad50 strain growth inhibition, stronger effect = higher value
# How it was run: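 Compounds were tested on a yeast strain with an engineered DNA damage repair alteration; the reported value is growth inhibition normalised to vehicle treatment.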
# [13] = NCI Yeast Anticancer Drug Screen. Data for the sgs1 mgt1 strain (AID 161);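 also: 0% = growth of cultures given vehicle only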; details: S. cerevisiae sgs1 mgt1 strain, stronger effect = higher value
# How it was run: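 Test agents were incubated with a DNA-repair-mutant yeast strain. Growth was then read and compared against vehicle-treated controls.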
# [14] = NCI Yeast Anticancer Drug Screen. Data for the cln2 rad14 strain (AID 165);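 also: 0% = growth equal to vehicle treated cultures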; details: S. cerevisiae cln2 rad14 strain, stronger effect = higher value
# How it was run: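 Each compound was tested on cln2 rad14 yeast. Inhibition of growth was calculated against vehicle-exposed controls.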
# [15] = at 5.0 µM (retest, dose inferred, filed as 0.5)
# [16] = at 50.0 µM (retest, dose inferred, filed as 5.0)
smiles,measurement,setting,value
Clc1ccc(C(c2ccc(Cl)cc2)N2CCNCC2)cc1,growth inhibition,[1]; at 1.2 µM,5% (inactive)
same,growth inhibition,[1]; at 3.7 µM,6% (inactive)
same,growth inhibition,[1]; at 11.0 µM,3% (inactive)
same,growth inhibition,[1]; at 33.0 µM,29% (inactive)
same,growth inhibition,[1]; at 100.0 µM,98% (active)
same,growth inhibition,[2]; at 1.2 µM,1% (inactive)
same,growth inhibition,[2]; at 3.7 µM,5% (inactive)
same,growth inhibition,[2]; at 11.0 µM,5% (inactive)
same,growth inhibition,[2]; at 33.0 µM,3% (inactive)
same,growth inhibition,[2]; at 100.0 µM,-1% (inactive)
same,growth inhibition,[3]; at 1.2 µM,-19% (inactive)
same,growth inhibition,[3]; at 3.7 µM,-19% (inactive)
same,growth inhibition,[3]; [15],70% (active)
same,growth inhibition,[3]; at 11.0 µM,-10% (inactive)
same,growth inhibition,[3]; at 33.0 µM,49% (inactive)
same,growth inhibition,[3]; [16],96% (active)
same,growth inhibition,[3]; at 50.0 µM,93% (active)
same,growth inhibition,[3]; at 100.0 µM,98% (active)
same,growth inhibition,[4]; at 1.2 µM,-36% (inactive)
same,growth inhibition,[4]; at 3.7 µM,-30% (inactive)
same,growth inhibition,[4]; at 11.0 µM,-41% (inactive)
same,growth inhibition,[4]; at 33.0 µM,71% (active)
same,growth inhibition,[4]; at 100.0 µM,98% (active)
same,growth inhibition,[5]; at 1.2 µM,-1% (inactive)
same,growth inhibition,[5]; at 3.7 µM,-2% (inactive)
same,growth inhibition,[5]; at 11.0 µM,1% (inactive)
same,growth inhibition,[5]; at 33.0 µM,18% (inactive)
same,growth inhibition,[5]; at 100.0 µM,92% (active)
same,growth inhibition,[6]; at 1.2 µM,1% (inactive)
same,growth inhibition,[6]; at 3.7 µM,3% (inactive)
same,growth inhibition,[6]; [15],12% (inactive)
same,growth inhibition,[6]; at 11.0 µM,12% (inactive)
same,growth inhibition,[6]; at 33.0 µM,71% (active)
same,growth inhibition,[6]; [16],96% (active)
same,growth inhibition,[6]; at 100.0 µM,94% (active)
same,growth inhibition,[7]; at 1.2 µM,-3% (inactive)
same,growth inhibition,[7]; at 3.7 µM,-2% (inactive)
same,growth inhibition,[7]; at 11.0 µM,-81% (inactive)
same,growth inhibition,[7]; at 33.0 µM,46% (inactive)
same,growth inhibition,[7]; at 100.0 µM,99% (active)
same,growth inhibition,[8]; at 1.2 µM,-35% (inactive)
same,growth inhibition,[8]; at 3.7 µM,-34% (inactive)
same,growth inhibition,[8]; at 11.0 µM,-34% (inactive)
same,growth inhibition,[8]; at 33.0 µM,49% (inactive)
same,growth inhibition,[8]; at 100.0 µM,98% (active)
same,growth inhibition,[9]; at 1.2 µM,-26% (inactive)
same,growth inhibition,[9]; at 3.7 µM,-33% (inactive)
same,growth inhibition,[9]; at 11.0 µM,-34% (inactive)
same,growth inhibition,[9]; at 33.0 µM,41% (inactive)
same,growth inhibition,[9]; at 100.0 µM,98% (active)
same,growth inhibition,[10]; [15],45% (inactive)
same,growth inhibition,[10]; [16],96% (active)
same,growth inhibition,[10]; at 50.0 µM,92.3% (active)
same,growth inhibition,[11]; at 1.2 µM,3% (inactive)
same,growth inhibition,[11]; at 3.7 µM,-7% (inactive)
same,growth inhibition,[11]; at 11.0 µM,4% (inactive)
same,growth inhibition,[11]; at 33.0 µM,65% (inactive)
same,growth inhibition,[11]; at 100.0 µM,98% (active)
COc1cccc2c1C(=O)c1c(O)c3c(c(O)c1C2=O)CC(O)(C(=O)CO)CC3OC1CC(N)C(O)C(C)O1 (stereo not given),growth inhibition,[12]; [15],13% (inactive) and 24% (inactive) and 34% (inactive)
same,growth inhibition,[12]; [16],13% (inactive) and 18% (inactive) and 91% (active)
same,growth inhibition,[3]; [15],7% (inactive) and 6% (inactive) and 14% (inactive)
same,growth inhibition,[3]; [16],8% (inactive) and 10% (inactive) and 58% (inactive)
same,growth inhibition,[13]; [15],7% (inactive) and 16% (inactive) and 25% (inactive)
same,growth inhibition,[13]; [16],0% (inactive) and 4% (inactive) and 71% (active)
same,growth inhibition,[14]; [15],2% (inactive) and 8% (inactive) and 23% (inactive)
same,growth inhibition,[14]; [16],1% (inactive) and 4% (inactive) and 53% (inactive)
same,growth inhibition,[6]; [15],10% (inactive) and 15% (inactive) and 18% (inactive)
same,growth inhibition,[6]; [16],13% (inactive) and 16% (inactive) and 76% (active)
same,growth inhibition,[10]; [15],-5% (inactive) and 20% (inactive) and 42% (inactive)
same,growth inhibition,[10]; [16],-1% (inactive) and 3% (inactive) and 94% (active)
